# Inconclusive results are not listed. Entries that show only a call come without a potency. Activity calls are given as the source filed them. Unless noted, the call rests on the fitted dose curve; in most records, active means well fitted curve in the direction sought with a large enough effect; inconclusive means small, poorly fitted or top-dose-only effect, or another doubt; inactive means no such curve, though single readings can be large; an effect the other way counts as inactive or inconclusive.
# Legend:
# [1] = qHTS assay for small molecule antagonists of retinoid X receptor alpha signaling (AID 588546; active means well fitted inhibition curve with a large enough effect in the signal ratio, with a control signal flat, not every such curve was filed as active; the % refers to the signal ratio;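 further: cells stimulated with 9-cis-retinoic acid as agonist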); details: HEK293T RXRa-UAS-bla, beta-lactamase ratio, antagonist mode; measured here: W530 green channel, cytotoxicity proxy
# In short: (§1)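 Beta-lactamase reporter inhibition, read as CCF4 fluorescence ratio (ex 405, em 460/530 nm) after 2 h at RT. HEK293T UAS-bla cells, 2500/well, were stimulated with 9-cis-RA at 500 or 100 nM final alongside test compound for 18 h at 37 C.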
# [2] = molecular target: Retinoic acid receptor RXR-alpha (Homo sapiens) (UniProt P19793); experiment: as above; details: HEK293T RXRa-UAS-bla, beta-lactamase ratio, antagonist mode
# In short: as §1
# [3] = molecular target: Thyroid hormone receptor beta (Homo sapiens) (UniProt P10828); experiment: qHTS assay for small molecule antagonists of thyroid hormone receptor beta signaling (AID 588547; active means well fitted inhibition curve with a large enough effect in the signal ratio, with a control signal flat, not every such curve was filed as active; the % refers to the signal ratio;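 further: cells stimulated with 0.4 nM T3 agonist during compound exposure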); details: TR-UAS-bla HEK293, beta-lactamase ratio, antagonist mode, 18 h
# In short: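 Inhibition of T3-driven (0.4nM final) beta-lactamase reporter activity was measured over 0.59 nM to 92 uM compound after 18 h at 37 C. The cells were GripTite HEK293 TR-UAS-bla in charcoal/dextran-stripped serum, with CCF4 ratio read-out and IC50 from Hill fits.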
# [4] = molecular target: Voltage-gated inwardly rectifying potassium channel KCNH2 (Homo sapiens) (UniProt Q12809); experiment: qHTS Assay for Small Molecule Inhibitors of the Human hERG Channel Activity (AID 588834);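 further: top concentration of the series differs between compounds; lower thallium flux fluorescence means stronger hERG block; nearly all actives have a fitted effect of over 50% in size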
# In short: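 hERG-BacMam U2OS, 2000 cells/well; 0.7X FluxOR loading 1 hr RT dark; cpd ~10 min 37 °C; stim buffer; FDSS fluorescence 2 min @ 1 s; AC50 Hill fit.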
# [5] = molecular target: Luciferin 4-monooxygenase (Photinus pyralis) (UniProt P08659); experiment: Biochemical firefly luciferase enzyme assay for NPC (AID 624030);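 further: purified P. pyralis luciferase at 10 nM with luciferin and ATP substrate; nearly all actives have a fitted effect of over 70% in size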
# In short: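 Direct inhibition of firefly luciferase enzyme (10 nM final, 50 mM Tris Acetate) assessed by luminescence within 5 minutes. Percent activity scaled between DMSO and PTC124 positive control, with concentration-effect curves classified by fit quality and response.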
# [6] = qHTS assay for small molecule agonists of the antioxidant response element (ARE) signaling pathway (AID 651741; active means well fitted activation curve with a large enough effect in the signal ratio; the % refers to the signal ratio)
# In short: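 Quantitative HTS in HepG2 cells stably expressing an ARE-beta-lactamase reporter; 16 h compound exposure at 37 C, followed by 2 h room-temperature incubation with LiveBLAzer B/G FRET substrate and fluorescence measurement.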
# [7] = qHTS assay for small molecule activators of the p53 signaling pathway (AID 651743; active means well fitted activation curve with a large enough effect in the signal ratio, not every such curve was filed as active; the % refers to the signal ratio); details: HCT-116 p53RE-bla, beta-lactamase FRET ratio, 16 h; activation: stronger effect = higher value
# In short: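 Read-out is fluorescence intensity from the LiveBLAzer B/G FRET substrate, added for 2 hours at room temperature after HCT-116 p53RE-bla cells had been incubated with compounds for 16 hours at 37 C.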
# [8] = qHTS assay for small molecule disruptors of the mitochondrial membrane potential - 1 hr assay (AID 651754; calls by dose curve; further: nearly all actives have a fitted effect of over 35% in size)
# In short: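 HepG2, 2,000 cells/well, overnight attachment; cpd or DMSO 1 hr, 37C/5% CO2; Mito-MPS dye 30 min, 37C; fluorescence monomer (490/535) and aggregate (540/590).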
# [9] = qHTS assay for small molecule disruptors of the mitochondrial membrane potential - 5 hr assay (AID 651755; calls by dose curve; further: nearly all actives have a fitted effect of over 40% in size)
# In short: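 HepG2, 2,000 cells/well, overnight attach; cpd or DMSO 5 hr, 37C/5% CO2; Mito-MPS 30 min 37C; fluor 490/535 + 540/590 nm.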
# [10] = molecular target: Tumor necrosis factor (Homo sapiens) (UniProt P01375); experiment: qHTS assay to identify small molecules that stimulate Tumor Necrosis Factor-alpha (TNF-alpha) secretion (AID 651757; active means well fitted curve in the direction sought with a large enough effect in the signal ratio; the % refers to the signal ratio)
# In short: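 Read-out is HTRF, a TR-FRET sandwich of cryptate- and XL665-labeled anti-TNF-alpha antibodies detecting cytokine secreted by THP-1 cells. Cells had been incubated with test compounds at 37 C for 17 hrs beforehand.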
# [11] = molecular target: Peroxisome proliferator-activated receptor alpha (Homo sapiens) (UniProt Q07869); experiment: qHTS assay for small molecule agonists of the peroxisome proliferator-activated receptor alpha (PPARalpha) signaling pathway (AID 651778); details: PathHunter PPARalpha complementation, chemiluminescence, 6 h; stronger effect = higher value
# In short: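 Chemiluminescence from complemented enzyme reported PPARalpha activation in cells after 6 hr of compound treatment at 37 C. The detection reagent was incubated for 60 min at room temperature, and compounds were scored as agonists.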
# [12] = molecular target: Nuclear receptor ROR-gamma (Homo sapiens) (UniProt P51449); experiment: qHTS assay for small molecule antagonists of the retinoid-related orphan receptor gamma (ROR-gamma) signaling pathway (AID 651802);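 further: CHO cells with doxycycline-induced ROR-gamma expression; luciferase reporter luminescence driven by ROR response element; nearly all actives have a fitted effect of over 60% in size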
# In short: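 CHO, TET-inducible ROR + RORE-LUC reporter, 1536-well qHTS. Compound pinned, doxycycline added, 16hr 37C/5% CO2. ONE-Glo, 30 min RT, luminescence; signal drop scored as antagonism.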
# [13] = qHTS assay for small molecule agonists of the antioxidant response element (ARE) signaling pathway measured by Nrf2-dependant transcriptional activity (AID 720636; active means well fitted curve in the direction sought with a large enough effect in the repeat runs; an effect the other way counts as inactive or inconclusive;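 further: HepG2 cells with an ARE-driven luciferase reporter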)
# In short: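 We exposed ARE-luc HepG2 cells, seeded in assay medium with 1% dialyzed FBS and allowed 6 hr to adhere, to test compounds overnight (16 hr, 37 C) before measuring luciferase with ONE-Glo.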
# [14] = qHTS assay for small molecule agonists of the antioxidant response element (ARE) signaling pathway measured by Nrf2-dependant transcriptional activity - cell viability counter screen (AID 720653; active means well fitted curve in the direction sought with a large enough effect in the repeat runs; an effect the other way counts as inactive or inconclusive); details: ARE-bla HepG2 viability, CellTiter-Glo ATP luminescence, 16 h; max response: stronger effect = lower value
# In short: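 Cytotoxicity counter screen: intracellular ATP quantified by CellTiter-Glo luminescence in the same ARE-bla HepG2 plates, after 16 h compound exposure and a 2 h beta-lactamase substrate step.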
# [15] = qHTS Assay for Identifying Gametocytocidal Compounds (AID 743244);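 further: actives lower the fluorescent signal which means gametocytes are killed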; details: P. falciparum 3D7 stage III-V gametocytes, alamarBlue, 72 h; max response: stronger effect = lower value
# In short: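 A resazurin-based viability read-out was applied to mature P. falciparum gametocytes: 72 h compound treatment, then 24 h dye incubation, with falling fluorescence signalling gametocytocidal effect.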
# [16] = qHTS assay for cell viability of HEK293 cells (AID 743288); details: ATP luminescence (CellTiter-Glo), 18 h; max response: stronger effect = lower value; further: nearly all actives have a fitted effect of over 50% in size
# In short: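 HEK293 parental, 2,000 cells/well; ≥5 h pre-incubation 37 C; pintool compound addition; 18 h, 37 C; CellTiter-Glo 30 min RT; luminescence read.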
# [17] = qHTS assay for cell viability of the p53RE-bla HCT-116 cell line (AID 743292); further: nearly all actives have a fitted effect of over 55% in size
# In short: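 In this qHTS counter-screen, metabolically competent p53RE-bla HCT-116 cells were counted via their ATP content. Compounds were applied for 16 h at 37 C and luciferase-coupled luminescence was measured.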
# [18] = P-glycoprotein substrates identified in KB-8-5-11 adenocarcinoma cell line, qHTS therapeutic library screen (AID 1346987); further: nearly all actives have a fitted effect of over 65% in size
# In short: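 Steps: plate 500 KB-8-5-11 cells/well in DMEM + 10% FCS (colchicine removed); pin compounds in dose-response; incubate 72 h, 37 degree C, 5% CO2; add CellTiter-Glo, 5 min; read luminescence.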
# [19] = Drug repurposing screens with cells derived from glioblastoma tumor samples (AID 1345199); details: GBM patient neurospheres viability, ATP luminescence, 48 h; Potency: tumour line A; series mostly up to 45.9 µM; further: nearly all actives have a fitted effect of over 40% in size
# In short: (§2)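 Four patient lines of CD133+ GBM neurospheres were screened at several concentrations; hits were retested in those lines plus three slower-growing GBM lines, using 48-hour treatment and ATP-based viability.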
# astro = experiment: as above; details: viability, ATP luminescence, 48 h; series mostly up to 45.9 µM
# In short: as §2
# [20] = molecular target: Nuclear receptor subfamily 1 group I member 2 (Rattus norvegicus) (UniProt Q9R1A7); experiment: qHTS assay for small molecule activators of the rat pregnane X receptor (rPXR) signaling pathway (AID 651751; call rule not given here); details: rPXR reporter cells, luciferase (One-Glo), 24 h
# [21] = qHTS assay for small molecule activators of the human pregnane X receptor (PXR) signaling pathway (AID 720659; call rule not given here)
# Luciferin 4-monooxygenase (Photinus pyralis), sequence (P08659 whole entry, looked up): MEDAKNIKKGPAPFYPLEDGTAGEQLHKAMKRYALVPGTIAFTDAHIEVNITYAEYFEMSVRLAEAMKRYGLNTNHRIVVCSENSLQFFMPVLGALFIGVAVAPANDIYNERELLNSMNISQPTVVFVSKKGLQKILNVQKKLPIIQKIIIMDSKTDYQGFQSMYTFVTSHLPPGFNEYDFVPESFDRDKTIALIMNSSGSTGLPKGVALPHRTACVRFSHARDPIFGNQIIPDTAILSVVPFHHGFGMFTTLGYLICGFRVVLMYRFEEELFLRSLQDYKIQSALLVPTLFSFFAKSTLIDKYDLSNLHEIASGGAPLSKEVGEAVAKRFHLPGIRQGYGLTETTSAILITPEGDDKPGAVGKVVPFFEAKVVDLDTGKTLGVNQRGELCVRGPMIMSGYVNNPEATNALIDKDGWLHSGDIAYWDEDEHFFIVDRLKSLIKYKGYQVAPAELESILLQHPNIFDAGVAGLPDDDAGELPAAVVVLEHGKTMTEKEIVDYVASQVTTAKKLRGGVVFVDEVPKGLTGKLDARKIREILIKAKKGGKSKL
# Nuclear receptor ROR-gamma (Homo sapiens), sequence (P51449 whole entry, looked up): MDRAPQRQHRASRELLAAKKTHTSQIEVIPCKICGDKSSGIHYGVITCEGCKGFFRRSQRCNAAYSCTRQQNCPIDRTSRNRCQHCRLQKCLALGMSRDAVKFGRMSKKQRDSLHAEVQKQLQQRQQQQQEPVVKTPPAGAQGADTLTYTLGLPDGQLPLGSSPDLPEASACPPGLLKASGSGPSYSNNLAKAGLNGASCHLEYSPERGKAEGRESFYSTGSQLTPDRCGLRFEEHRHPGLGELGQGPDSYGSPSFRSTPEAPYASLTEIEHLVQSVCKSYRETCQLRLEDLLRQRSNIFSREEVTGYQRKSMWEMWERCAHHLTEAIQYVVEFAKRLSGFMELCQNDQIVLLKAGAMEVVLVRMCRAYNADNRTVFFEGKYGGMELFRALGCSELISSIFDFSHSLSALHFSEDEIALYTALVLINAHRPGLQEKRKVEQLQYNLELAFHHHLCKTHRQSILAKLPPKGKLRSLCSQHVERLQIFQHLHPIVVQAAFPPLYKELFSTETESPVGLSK
# Thyroid hormone receptor beta (Homo sapiens), sequence (P10828 whole entry, looked up): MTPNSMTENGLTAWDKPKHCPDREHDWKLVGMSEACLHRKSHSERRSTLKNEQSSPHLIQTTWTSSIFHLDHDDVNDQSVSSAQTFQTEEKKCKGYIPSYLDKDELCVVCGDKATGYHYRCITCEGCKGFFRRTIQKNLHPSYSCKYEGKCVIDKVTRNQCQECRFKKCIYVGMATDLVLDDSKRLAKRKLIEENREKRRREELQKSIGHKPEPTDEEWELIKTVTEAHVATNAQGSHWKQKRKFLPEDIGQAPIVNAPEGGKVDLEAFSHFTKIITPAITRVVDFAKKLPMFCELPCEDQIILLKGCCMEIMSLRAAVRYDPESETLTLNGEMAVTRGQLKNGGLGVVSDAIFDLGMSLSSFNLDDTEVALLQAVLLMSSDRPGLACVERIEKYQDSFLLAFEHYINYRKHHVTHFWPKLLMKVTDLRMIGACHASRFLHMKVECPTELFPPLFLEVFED
# Tumor necrosis factor (Homo sapiens), sequence (P01375 whole entry, looked up): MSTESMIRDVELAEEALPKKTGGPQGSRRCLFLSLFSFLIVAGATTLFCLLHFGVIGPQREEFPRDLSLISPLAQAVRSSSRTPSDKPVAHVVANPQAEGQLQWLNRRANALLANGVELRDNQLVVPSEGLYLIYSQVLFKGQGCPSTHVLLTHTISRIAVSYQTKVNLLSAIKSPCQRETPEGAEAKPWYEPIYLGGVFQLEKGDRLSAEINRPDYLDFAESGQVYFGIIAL
# Retinoic acid receptor RXR-alpha (Homo sapiens), sequence (P19793 whole entry, looked up): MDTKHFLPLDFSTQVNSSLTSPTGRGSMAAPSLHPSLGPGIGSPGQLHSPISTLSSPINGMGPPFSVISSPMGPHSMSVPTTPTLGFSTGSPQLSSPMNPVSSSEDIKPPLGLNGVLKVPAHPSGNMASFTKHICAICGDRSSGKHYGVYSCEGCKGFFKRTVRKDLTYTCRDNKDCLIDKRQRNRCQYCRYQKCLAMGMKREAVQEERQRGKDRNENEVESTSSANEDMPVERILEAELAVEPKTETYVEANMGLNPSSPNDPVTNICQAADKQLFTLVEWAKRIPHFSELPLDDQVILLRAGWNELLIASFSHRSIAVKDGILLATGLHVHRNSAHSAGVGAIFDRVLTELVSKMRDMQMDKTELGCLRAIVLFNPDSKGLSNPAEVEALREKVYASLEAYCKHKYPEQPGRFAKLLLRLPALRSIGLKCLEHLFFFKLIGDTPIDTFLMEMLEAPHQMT
# Voltage-gated inwardly rectifying potassium channel KCNH2 (Homo sapiens), sequence (Q12809 whole entry, looked up): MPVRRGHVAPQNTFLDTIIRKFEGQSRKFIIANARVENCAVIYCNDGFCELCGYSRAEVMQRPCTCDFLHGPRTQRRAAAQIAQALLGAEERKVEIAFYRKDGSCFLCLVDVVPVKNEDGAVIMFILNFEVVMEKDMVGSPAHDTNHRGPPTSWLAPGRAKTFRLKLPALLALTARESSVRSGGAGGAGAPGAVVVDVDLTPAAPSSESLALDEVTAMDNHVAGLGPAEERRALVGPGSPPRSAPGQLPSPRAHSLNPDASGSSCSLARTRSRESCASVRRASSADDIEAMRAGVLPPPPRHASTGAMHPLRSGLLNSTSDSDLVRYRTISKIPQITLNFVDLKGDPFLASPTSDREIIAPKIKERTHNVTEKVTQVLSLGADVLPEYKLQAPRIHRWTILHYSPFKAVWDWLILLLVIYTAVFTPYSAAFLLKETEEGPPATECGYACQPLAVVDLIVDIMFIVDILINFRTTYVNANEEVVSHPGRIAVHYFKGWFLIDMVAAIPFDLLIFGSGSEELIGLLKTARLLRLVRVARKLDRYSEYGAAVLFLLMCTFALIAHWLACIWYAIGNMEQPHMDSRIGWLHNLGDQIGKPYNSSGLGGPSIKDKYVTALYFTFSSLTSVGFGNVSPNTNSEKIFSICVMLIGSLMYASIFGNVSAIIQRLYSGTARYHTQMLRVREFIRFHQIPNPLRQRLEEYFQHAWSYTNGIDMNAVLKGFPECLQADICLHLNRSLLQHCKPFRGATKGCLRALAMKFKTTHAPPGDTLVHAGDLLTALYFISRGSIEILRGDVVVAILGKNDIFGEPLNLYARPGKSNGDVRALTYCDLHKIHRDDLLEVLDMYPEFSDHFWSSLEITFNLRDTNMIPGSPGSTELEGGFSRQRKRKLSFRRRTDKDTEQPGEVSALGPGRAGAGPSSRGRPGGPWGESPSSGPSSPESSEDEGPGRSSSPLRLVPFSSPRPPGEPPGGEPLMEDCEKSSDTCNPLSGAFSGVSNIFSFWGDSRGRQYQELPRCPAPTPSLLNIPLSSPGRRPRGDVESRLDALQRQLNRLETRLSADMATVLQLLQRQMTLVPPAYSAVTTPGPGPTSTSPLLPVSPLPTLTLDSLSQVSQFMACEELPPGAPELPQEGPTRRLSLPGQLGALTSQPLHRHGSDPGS
# Nuclear receptor subfamily 1 group I member 2 (Rattus norvegicus), sequence (Q9R1A7 whole entry, looked up): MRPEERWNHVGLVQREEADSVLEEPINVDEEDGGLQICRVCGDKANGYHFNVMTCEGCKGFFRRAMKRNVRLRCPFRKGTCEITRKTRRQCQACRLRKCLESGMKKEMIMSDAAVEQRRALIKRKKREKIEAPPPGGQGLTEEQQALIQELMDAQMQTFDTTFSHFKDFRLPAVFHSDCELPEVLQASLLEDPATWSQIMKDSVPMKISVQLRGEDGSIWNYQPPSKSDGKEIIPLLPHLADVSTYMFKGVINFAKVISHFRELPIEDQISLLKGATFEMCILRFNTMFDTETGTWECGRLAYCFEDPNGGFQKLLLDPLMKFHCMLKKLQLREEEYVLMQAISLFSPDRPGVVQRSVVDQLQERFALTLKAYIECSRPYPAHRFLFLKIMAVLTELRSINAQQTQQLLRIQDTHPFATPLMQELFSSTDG
# Peroxisome proliferator-activated receptor alpha (Homo sapiens), sequence (Q07869 whole entry, looked up): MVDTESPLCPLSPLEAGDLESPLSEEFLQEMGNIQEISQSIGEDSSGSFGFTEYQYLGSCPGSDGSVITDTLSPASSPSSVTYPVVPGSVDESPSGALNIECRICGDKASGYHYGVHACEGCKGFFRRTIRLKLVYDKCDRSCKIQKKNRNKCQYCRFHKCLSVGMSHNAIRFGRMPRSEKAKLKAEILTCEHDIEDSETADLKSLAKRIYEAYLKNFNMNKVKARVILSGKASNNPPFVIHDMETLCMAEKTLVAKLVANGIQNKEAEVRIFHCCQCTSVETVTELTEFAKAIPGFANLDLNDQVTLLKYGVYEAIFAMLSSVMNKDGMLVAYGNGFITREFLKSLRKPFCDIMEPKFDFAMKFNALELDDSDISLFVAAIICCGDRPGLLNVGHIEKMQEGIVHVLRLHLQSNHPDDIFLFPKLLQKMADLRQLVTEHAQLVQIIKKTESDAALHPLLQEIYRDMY
compound,measurement,setting,value
O=Cc1ccccc1,max response,[1],-3.83%
same,max response,[2],10.9% (inactive)
same,activity change % (negative = inhibition),[3],12% (inactive)
same,Potency,[4],inactive
same,Potency,[5],inactive
same,Potency,[6],inactive
same,activation,[7],-1.08% (inactive)
same,Potency,[8],inactive
same,Potency,[9],inactive
same,outcome,[10],inactive
same,max response,[11],-3.46% (inactive)
same,Potency,[12],inactive
same,Potency,[13],inactive
same,max response,[14],-5.51% (inactive)
same,max response,[15],-4.29% (inactive)
same,max response,[16],-12% (inactive)
same,outcome,[17],inactive
same,Potency,[18],inactive
same,Potency,[19],inactive
same,Potency,astro,inactive
same,max response,[20],2.23% (inactive)
same,outcome,[21],inactive

# Reference: PubChem BioAssay (NCATS)
